Compounds with a hit are over-represented: about 4.8% of the library has one in this group of screens.
APP 5'UTR act: APP 5'UTR luciferase reporter activation; SH-SY5Y APP 5'UTR luciferase reporter, luminescence; zero percent = DMSO vehicle wells; activation, % at 2 µM; 1% of 190,000 active; AID 1276;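 active = activation above a set limit, based on mean plus 3 SD of controls, cut at about 140% in these data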
Hsp70 activator: Hsp70 transcriptional activation, primary screen; HeLa Hsp70 promoter luciferase reporter, luminescence; scaled: vehicle 0, proteasome-inhibitor control 100%; activation, % at 10 µM; 0.04% of 200,000 active; AID 1203;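 active = activation above the mean across all tested compounds plus 3 SD, cutoff set per campaign, cut at about 5.5% in these data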;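 note: 100% = MG132 at 30 µM as the positive control and 0% = DMSO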
STAT1 act: activators of IFN-gamma induced STAT1 signaling; activation (% of control), % at 5.5 µM; NIH 3T3 STAT1-luciferase reporter, luminescence; 100% = IFN-gamma alone, no compound; 2.6% of 200,000 active;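 active = activation above the screen-wide mean activation plus 3 SD, cut at about 130% in these data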;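 note: raw ratio to IFN-gamma control signal so 100% means no change and 0% no light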
Wee1 degr inh: blocks degradation of human Wee1 kinase | P30291 | HeLa Luc-Wee1K328M stability, luciferase luminescence; 100% = proteasome inhibitor MG132 effect | reporter increase, % at 5 µM | 1.2% of 220,000 active | AID 1321;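 active = activation above the mean of all tested compounds plus 3 SD, set per screening run, cut at about 8.8% in these data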;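 note: cells exposed to compound for 20 h before luminescence read; 0% = DMSO alone and 100% = MG132 at 30 µM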
Target sequence (P30291 whole entry K328M): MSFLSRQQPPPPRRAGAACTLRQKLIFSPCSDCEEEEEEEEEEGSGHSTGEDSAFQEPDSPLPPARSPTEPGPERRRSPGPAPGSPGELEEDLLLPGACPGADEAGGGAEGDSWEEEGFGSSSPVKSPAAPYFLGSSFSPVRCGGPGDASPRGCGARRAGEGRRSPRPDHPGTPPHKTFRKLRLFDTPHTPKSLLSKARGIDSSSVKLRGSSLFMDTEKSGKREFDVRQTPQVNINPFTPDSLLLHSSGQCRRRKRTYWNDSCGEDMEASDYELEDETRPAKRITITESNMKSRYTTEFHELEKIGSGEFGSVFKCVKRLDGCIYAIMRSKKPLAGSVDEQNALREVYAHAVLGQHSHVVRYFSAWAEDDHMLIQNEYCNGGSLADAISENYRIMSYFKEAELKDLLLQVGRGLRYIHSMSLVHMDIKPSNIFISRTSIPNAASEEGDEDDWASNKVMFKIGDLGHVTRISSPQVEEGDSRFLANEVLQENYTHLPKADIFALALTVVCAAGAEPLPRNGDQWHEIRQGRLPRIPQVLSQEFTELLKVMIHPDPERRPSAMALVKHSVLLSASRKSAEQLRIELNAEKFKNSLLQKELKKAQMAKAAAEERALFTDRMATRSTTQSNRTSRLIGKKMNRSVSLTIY
NF-kB expr up: NF-kB expression increase, human neuronal cells | fold change at 12.5 µM | NF-kB reporter expression; active compounds read high | 1.6% of 190,000 active; in the data active = fold change above about 3.3
APP transl inh: APP translation inhibition; inhibition, % at 2 µM; AID 1285; 0.82% of 190,000 active; SH-SY5Y APP 5'UTR-luciferase reporter, luminescence;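 active = inhibition above a set limit, derived from the sample mean plus 3 SD, cut at about 45% in these data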
Active calls of the source: *; . = no result shown.

SMILES	APP 5'UTR act	Hsp70 activator	STAT1 act	Wee1 degr inh	NF-kB expr up	APP transl inh
C/C(=N/NC(=O)c1ccccc1O)c1ccc(N2C(=O)C3CCCCC3C2=O)cc1 (configuration not stated)	7	0	97	-1	1.2	-7
CC(=O)Nc1ccc(-c2csc(Nc3cc(C)ccn3)n2)cc1	41	0	140*	9	1.1	-40
CCCC(=O)C1C(=O)CC(C)(C)C(c2cc(C)no2)C1=O (configuration not stated)	39	0	102	1	1.1	-12
CCOC(=O)Cn1cnc2c(sc3nc(C)cc(C)c32)c1=O	.	.	.	-3	.	.
COc1ccc(N(CC(=O)Nc2ccc(S(=O)(=O)N3CCCC3)cc2)S(C)(=O)=O)cc1OC	-3	0	98	1	0.83	3
Cc1nn(-c2ccccc2)c2ncc(C(=O)c3cc(Cl)ccc3O)cc12	-1	0	106	-2	1	1
COc1ccc(-c2nnc(SCC(=O)Nc3ccc4c(c3)OCCO4)n2N)cc1OC	7	0	97	-3	1.7	-7
O=C(CCn1cnc(-c2ccccc2)c1-c1ccccc1)N/N=C/c1ccc(O)cc1	13	0	92	3	0.75	-14
CCOC(=O)C1(CCc2ccccc2)CCN(C(=O)CCn2cncn2)CC1	41	0	139*	0	.	-41
O=Nc1c2cc(-c3ccccc3)[nH]nc-2c2ccccc12	101	0	105	6	4.8*	-101
CC1(C)CC(=O)c2sc(NC(=O)CN3CCOCC3)nc2C1	-40	0	98	-1	1.1	40
CCOC(=O)CCn1nc(-c2ccc(Cl)cc2)cc1N	46	0	138*	2	2.4	-46
CC(C)CC(=O)Nc1c2c(nn1-c1ccc(F)cc1)CSC2	-35	0	98	4	1.1	35
O=C(O)CCSc1nnc(COc2cccc3cccnc23)n1-c1ccccc1	26	0	97	1	1	-26
Cc1cccc(-n2ncc3c(NCc4cccs4)ncnc32)c1	76	0	131*	4	2.2	-76
CCOC(=O)c1[nH]c(C=O)c(C(=O)OCC)c1C	-91	0	106	7	1.4	91*
Clc1ccc(Nc2ncnc3c2cnn3-c2ccccc2)cc1	51	0	125	1	2.4	-51
Cc1cc(/C=C2\SC(=Nc3ccccc3)NC2=O)c(C)n1-c1ccc(S(N)(=O)=O)cc1	-53	0	101	2	1.3	53*
COc1ccc(S(=O)(=O)N(C)c2ccc(C(=O)N3CCC(C(N)=O)CC3)cc2)cc1OC	8	0	98	0	1.1	-8
O=C(c1ccc(Cl)s1)N1CCc2ccccc21	121	0	144*	8	3.3	-121
C/C(=N\NC(=O)c1ccc(Cl)c(Cl)c1)c1ccc(Br)s1	-52	0	108	4	1.1	52*
Cc1cc(C(=O)N/N=C/c2ccc(N(C)C)cc2)c2ccccc2n1	-46	1	82	5	0.77	46*
O=[N+]([O-])c1cccnc1N/N=C/c1ccccc1O	-8	0	130*	-3	1.8	8
CC(C)CNC(=O)COC(=O)c1ccc([N+](=O)[O-])cc1Cl	10	0	99	2	1.1	-10
COc1cc(/C=N/NC(=O)CCN2CCN(c3ccccc3)CC2)cc(OC)c1OC	3	0	100	3	1	-3
SMILES	APP 5'UTR act	Hsp70 activator	STAT1 act	Wee1 degr inh	NF-kB expr up	APP transl inh
CCOC(=O)C1CCCN(Cc2ccccc2Cl)C1 (configuration not stated)	-16	0	104	-2	1.6	16
O=C(O)Cn1cccc1C(=O)c1ccccc1	6	0	100	9.2*	1.1	-6
COc1ccc(-c2nc3ccc([N+](=O)[O-])cc3o2)cc1	150*	0	111	3	2.8	-150
O=C(NCCc1ccccc1)C(=O)NCc1ccncc1	-9	0	104	2	1.2	9
CCCCCCC(=O)Oc1cccc(N2C(=O)C3CCCCC3C2=O)c1 (configuration not stated)	-11	0	103	1	1.3	11
CC1CCCN(c2ccc(C(=O)NCc3ccccc3)cn2)C1 (configuration not stated)	-11	0	137*	1	2	11
Fc1ccc(-c2n[nH]c(=S)n2-c2ccc3c(c2)OCCO3)cc1	21	0	99	9.1*	1.2	-21
O=C(/C=C/c1cccs1)Nc1ccc(Br)cn1	-92	0	178*	4	5.6*	92*

Bioassay records deposited in PubChem by several laboratories.
